Results as given in PubChem BioAssay.
Several values for one entry are separate records, joined by “and”; a condition that tells them apart may be missing. Equal values may be shown once. Activity calls are given as the source filed them. Unless noted, no stated cut-off is given here; in the data, active means inhibition above about 44%; inactive means the rest.

Key:
[1] = target: Nuclear receptor coactivator 3 (Homo sapiens) (UniProt Q9Y6Q9); assay: SRC3 coactivator transcriptional activity inhibitors, confirmation, cell-based, luminescence, quadruplicate (AID 588792;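 active means mean inhibition over 43.08%, the solvent-only control mean plus 3 SD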;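 further: 0% = DMSO treated cells and 100% = gossypol at 36 µM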); details: HEK293 GAL4-SRC3 luciferase reporter, at 3.6 µM, stronger effect = higher value
Nuclear receptor coactivator 3 (Homo sapiens), sequence (Q9Y6Q9 whole entry, looked up, the tested form may be a part): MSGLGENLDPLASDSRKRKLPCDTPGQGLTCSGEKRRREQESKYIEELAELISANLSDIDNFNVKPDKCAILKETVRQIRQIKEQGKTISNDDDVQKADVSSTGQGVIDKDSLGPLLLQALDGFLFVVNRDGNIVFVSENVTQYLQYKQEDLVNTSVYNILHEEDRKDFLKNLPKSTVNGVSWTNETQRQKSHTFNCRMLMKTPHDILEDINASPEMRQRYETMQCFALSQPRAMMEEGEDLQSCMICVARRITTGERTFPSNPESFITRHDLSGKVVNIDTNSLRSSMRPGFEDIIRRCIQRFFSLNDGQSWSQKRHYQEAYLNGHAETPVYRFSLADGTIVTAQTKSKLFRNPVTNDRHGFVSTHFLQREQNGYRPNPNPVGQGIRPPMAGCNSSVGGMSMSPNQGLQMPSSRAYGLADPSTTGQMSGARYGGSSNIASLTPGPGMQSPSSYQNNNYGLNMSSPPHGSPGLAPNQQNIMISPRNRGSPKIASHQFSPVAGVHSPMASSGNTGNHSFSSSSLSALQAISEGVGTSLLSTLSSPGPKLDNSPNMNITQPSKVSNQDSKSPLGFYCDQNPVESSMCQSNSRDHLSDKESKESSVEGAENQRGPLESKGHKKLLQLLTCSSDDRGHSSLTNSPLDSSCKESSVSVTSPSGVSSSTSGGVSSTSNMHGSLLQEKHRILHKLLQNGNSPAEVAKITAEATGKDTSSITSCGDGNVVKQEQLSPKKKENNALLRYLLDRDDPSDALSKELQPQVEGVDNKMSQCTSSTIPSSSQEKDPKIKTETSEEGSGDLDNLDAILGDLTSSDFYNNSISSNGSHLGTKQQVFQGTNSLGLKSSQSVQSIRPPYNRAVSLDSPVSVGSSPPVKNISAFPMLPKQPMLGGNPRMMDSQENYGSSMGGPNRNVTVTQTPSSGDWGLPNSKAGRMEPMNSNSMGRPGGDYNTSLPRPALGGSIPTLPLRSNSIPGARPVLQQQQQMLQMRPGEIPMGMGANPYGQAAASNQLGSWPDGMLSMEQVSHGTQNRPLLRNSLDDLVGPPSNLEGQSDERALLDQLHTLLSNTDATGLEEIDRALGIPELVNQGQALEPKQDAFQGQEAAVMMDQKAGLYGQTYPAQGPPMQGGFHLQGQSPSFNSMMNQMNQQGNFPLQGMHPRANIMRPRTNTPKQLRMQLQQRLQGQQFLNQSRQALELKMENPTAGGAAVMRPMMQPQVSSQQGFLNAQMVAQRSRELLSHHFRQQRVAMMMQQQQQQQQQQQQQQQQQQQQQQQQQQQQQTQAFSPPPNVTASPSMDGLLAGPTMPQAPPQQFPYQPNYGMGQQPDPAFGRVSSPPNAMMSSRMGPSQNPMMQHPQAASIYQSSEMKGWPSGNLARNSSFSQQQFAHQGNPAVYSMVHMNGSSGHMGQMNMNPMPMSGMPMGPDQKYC

[2] = test system: transactivating tegument protein VP16 (Human herpesvirus 1), Gal4-VP16 luciferase reporter; assay: VP16 transactivation inhibitors, counter-screen for SRC3 inhibitor project, cell-based, luminescence, high throughput (AID 588794; in the data active means inhibition above about 30%); details: mammalian cells, VP16-driven luciferase reporter luminescence; at 3.6 µM; stronger effect = higher value
[3] = StAR promoter reporter inhibitors, counter-screen for LRH-1 inverse agonist project, cell-based, luminescence, high throughput (AID 651611; in the data active means inhibition above about 28%); details: StAR promoter luciferase reporter counterscreen, at 3.6 µM, stronger effect = higher value
[4] = target: Nuclear receptor subfamily 5 group A member 2 (Homo sapiens) (UniProt O00482); assay: LRH-1 (NR5A2) inverse agonists, retest, confirmation, cell-based, luminescence (AID 651613; in the data active means inhibition above about 42%;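 further: HEK293T cells co-transfected with LRH-1 and StAR promoter luciferase reporter; 0% = vehicle wells and 100% = parental cells lacking receptor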); details: cell-based LRH-1 luciferase reporter, inverse agonism; at 3.6 µM; stronger effect = higher value
Nuclear receptor subfamily 5 group A member 2 (Homo sapiens), sequence (O00482 whole entry, looked up): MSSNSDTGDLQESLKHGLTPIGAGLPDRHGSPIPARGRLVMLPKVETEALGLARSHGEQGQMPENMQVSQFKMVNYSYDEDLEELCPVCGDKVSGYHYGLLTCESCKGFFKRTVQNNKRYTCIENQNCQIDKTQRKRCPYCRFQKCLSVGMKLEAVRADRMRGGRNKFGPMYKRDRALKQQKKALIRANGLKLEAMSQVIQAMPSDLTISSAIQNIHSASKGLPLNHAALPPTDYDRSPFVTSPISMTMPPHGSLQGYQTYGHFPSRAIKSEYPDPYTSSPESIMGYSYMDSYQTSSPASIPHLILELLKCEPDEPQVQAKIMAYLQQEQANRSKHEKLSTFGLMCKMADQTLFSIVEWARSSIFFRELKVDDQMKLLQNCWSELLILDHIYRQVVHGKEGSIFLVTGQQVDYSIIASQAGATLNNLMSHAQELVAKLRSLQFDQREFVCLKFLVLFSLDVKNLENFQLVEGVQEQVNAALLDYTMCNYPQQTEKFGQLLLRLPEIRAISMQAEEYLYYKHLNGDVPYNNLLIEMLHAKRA

[5] = target: Steroidogenic factor 1 (Homo sapiens) (UniProt Q13285); assay: SF1 (NR5A1) inverse agonists, counter-screen for LRH-1 inverse agonist project, cell-based, luminescence, high throughput (AID 651614); details: cell-based SF1 luciferase reporter, at 3.6 µM, stronger effect = higher value;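 further: cells cotransfected with StAR promoter reporter and SF1 expression vector; 0% = vehicle on cells with receptor and 100% = vehicle on cells lacking receptor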
Steroidogenic factor 1 (Homo sapiens), sequence (Q13285 whole entry, looked up, the tested form may be a part): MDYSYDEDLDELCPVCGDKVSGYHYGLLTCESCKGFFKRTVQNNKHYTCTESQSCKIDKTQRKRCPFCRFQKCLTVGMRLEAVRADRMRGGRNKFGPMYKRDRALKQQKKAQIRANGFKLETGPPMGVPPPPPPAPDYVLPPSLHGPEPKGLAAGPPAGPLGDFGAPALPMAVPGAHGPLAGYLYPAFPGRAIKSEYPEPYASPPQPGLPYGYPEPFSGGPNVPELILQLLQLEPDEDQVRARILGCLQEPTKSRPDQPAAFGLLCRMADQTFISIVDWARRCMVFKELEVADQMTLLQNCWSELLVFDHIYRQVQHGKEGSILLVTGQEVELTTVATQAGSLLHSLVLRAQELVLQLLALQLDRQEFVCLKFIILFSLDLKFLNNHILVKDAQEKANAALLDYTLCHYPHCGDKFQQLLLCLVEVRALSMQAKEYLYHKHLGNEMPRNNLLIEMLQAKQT

[6] = VP16 transactivation reporter inhibitors, counter-screen for LRH-1 inverse agonist project, cell-based, luminescence, high throughput (AID 651615; in the data active means inhibition above about 33%); details: Gal4-VP16 luciferase reporter cells, at 3.6 µM, stronger effect = higher value
[7] = test system: transactivating tegument protein VP16 (Human herpesvirus 1); assay: VP16 transactivation reporter inhibitors, counter-screen for SRC2 inhibitor project, cell-based, luminescence, single concentration (AID 652007; in the data active means inhibition above about 36%); details: cell-based VP16 transactivation luciferase reporter, at 8.9 µM, stronger effect = higher value
[8] = target: Nuclear receptor coactivator 2 (Homo sapiens) (UniProt Q15596); assay: SRC2 coactivator transcriptional activity inhibitors, confirmation, cell-based, luminescence, HEK293, triplicate (AID 652008;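 active means mean inhibition above 46.5%, the solvent-only control mean plus 3 SD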;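 further: 0% = DMSO-treated cells and 100% = Gossypol at 36 µM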); details: HEK293 GAL4-SRC2 luciferase reporter, at 8.9 µM, stronger effect = higher value
Nuclear receptor coactivator 2 (Homo sapiens), sequence (Q15596 whole entry, looked up, the tested form may be a part): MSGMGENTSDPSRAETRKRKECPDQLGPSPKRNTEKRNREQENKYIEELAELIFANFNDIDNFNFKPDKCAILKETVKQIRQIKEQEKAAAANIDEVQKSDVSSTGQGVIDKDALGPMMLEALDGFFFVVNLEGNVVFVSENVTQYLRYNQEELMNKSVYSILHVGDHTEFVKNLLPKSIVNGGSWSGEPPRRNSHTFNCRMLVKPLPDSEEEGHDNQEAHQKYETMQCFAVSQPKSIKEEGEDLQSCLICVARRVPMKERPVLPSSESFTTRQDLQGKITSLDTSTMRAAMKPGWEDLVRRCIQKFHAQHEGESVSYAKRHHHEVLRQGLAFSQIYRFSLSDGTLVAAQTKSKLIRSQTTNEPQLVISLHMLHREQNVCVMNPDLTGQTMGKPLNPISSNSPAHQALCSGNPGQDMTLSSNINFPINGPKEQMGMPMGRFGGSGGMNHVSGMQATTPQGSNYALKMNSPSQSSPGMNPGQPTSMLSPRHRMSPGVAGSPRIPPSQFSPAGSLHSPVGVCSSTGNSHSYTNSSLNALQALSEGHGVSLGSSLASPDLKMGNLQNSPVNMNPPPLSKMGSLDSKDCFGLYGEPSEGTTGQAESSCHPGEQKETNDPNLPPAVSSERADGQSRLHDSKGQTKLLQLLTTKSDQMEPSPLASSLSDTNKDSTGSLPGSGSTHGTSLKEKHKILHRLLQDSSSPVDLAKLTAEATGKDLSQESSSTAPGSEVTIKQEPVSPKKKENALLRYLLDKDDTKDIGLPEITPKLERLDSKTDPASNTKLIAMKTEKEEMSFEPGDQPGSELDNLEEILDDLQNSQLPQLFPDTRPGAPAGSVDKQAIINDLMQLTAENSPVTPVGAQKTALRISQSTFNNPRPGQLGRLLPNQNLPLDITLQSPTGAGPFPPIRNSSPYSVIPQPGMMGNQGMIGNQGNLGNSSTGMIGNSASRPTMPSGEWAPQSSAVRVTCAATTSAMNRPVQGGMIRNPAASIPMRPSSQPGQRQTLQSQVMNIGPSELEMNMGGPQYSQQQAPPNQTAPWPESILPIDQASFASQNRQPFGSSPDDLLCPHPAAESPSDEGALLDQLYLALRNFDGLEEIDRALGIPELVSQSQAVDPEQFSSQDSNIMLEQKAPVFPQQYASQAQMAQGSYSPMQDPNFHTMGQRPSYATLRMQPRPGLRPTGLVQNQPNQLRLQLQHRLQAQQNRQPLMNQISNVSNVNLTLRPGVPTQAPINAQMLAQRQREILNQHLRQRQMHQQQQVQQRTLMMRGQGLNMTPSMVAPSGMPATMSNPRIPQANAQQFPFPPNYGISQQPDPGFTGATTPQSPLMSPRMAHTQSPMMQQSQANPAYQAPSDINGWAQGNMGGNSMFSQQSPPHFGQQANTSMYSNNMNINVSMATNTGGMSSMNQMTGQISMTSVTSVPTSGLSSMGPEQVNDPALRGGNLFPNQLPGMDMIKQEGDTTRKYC

Measured: inhibition

CCCCCCCCCCCCCCCCn1cc[n+](C)c1
active: [2] 31.6% | [3] 36% | [4] 65.5% | [5] 70.5% | [6] 64.4%
inactive: [1] 5.39%

CCOc1ccc(Nc2cc(C)nc(-n3nc(C)cc3C)n2)cc1
inactive: [1] 32.9% | [2] 8.98% | [7] -8.07% | [8] 16.3%
active: [3] 46.8% | [4] 52.9% | [5] 64.8% | [6] 57.4%

Cc1cc(C)c(S(=O)(=O)/N=C2\C=C(Nc3ccc(C(=O)O)cc3)C(=O)c3ccccc32)c(C)c1
inactive: [1] 12.8% | [2] 11.8% | [7] 6.44% | [8] 1.79%
active: [3] 40.8% | [4] 61.8% | [5] 61% | [6] 43.8%

O=S(=O)(NCC1CCCO1)c1ccc(-c2ccc(S(=O)(=O)NCC3CCCO3)cc2)cc1 (centres undefined)
active: [2] 41.9% | [4] 69.5% | [5] 61.2% | [6] 56.7%
inactive: [1] 9.93% | [3] 24.6%

COc1ccc(-n2c(-c3ccc(Cl)cc3)c[n+]3c2CCc2ccccc2-3)cc1
inactive: [1] 16.3%
active: [2] 45.2% | [3] 30.1% | [4] 79.2% | [5] 69.1% | [6] 70.5%

COc1cc(/C=C/C(=O)c2ccc(C)cc2)ccc1OCC#N
inactive: [1] 31.2% | [3] 23.6% | [4] 29.3% | [5] 36.5% | [7] 28% | [8] 29.4%
active: [2] 41.2% | [6] 44.4%

CCOc1cc(/C=C2\CCC/C(=C\c3cc(Cl)c(O)c(OCC)c3)C2=O)cc(Cl)c1O
active: [1] 43.9% | [4] 47.7% | [5] 61.1% | [6] 46.4%
inactive: [2] 21.8% | [3] 11.2%

CCCC(=O)NC(c1ccc(N(C)C)cc1)c1ccc2cccnc2c1O (centres undefined)
active: [1] 78.2% | [2] 77% | [3] 91.9% | [4] 104% | [5] 91.3% | [6] 89.2%

Cc1ccc(CSC(Nc2ccc(F)cc2)=C(C#N)C#N)cc1
active: [4] 59.8% | [5] 59.9% | [6] 45%
inactive: [1] 4.71% | [2] 28.5% | [3] 19.4% | [7] 12.8% | [8] 31.9%

Cc1ncc(CO)c(/C=N/NC(=O)c2cc3c(s2)CCCC3)c1O
inactive: [1] 40.9% | [2] 27.7%
active: [3] 76.8% | [4] 94.7% | [5] 77.2% | [6] 82.6%

O=C(CCl)N(c1ccccc1)C1CCCCC1
inactive: [1] 30.5% | [2] -7.5% | [6] 16.5%
active: [3] 43.5% | [4] 70.4% | [5] 66.2% | [7] 55.6% | [8] 57.8%

COc1ccc(-c2n(Cc3ccccc3)c3ccccc3[n+]2Cc2ccccc2)cc1
active: [1] 64% | [2] 66.2% | [3] 76.3% | [4] 109% | [5] 90.3% | [6] 94.4%

O=C(NCc1cccnc1)/C(=C\c1ccc(-c2cccc(Cl)c2)o1)S(=O)(=O)c1ccccc1
active: [3] 61.8% | [4] 87.1% | [5] 89.3% | [6] 74.9% | [7] 44% | [8] 53.1%
inactive: [1] 37.8% | [2] 13.6%

C/C(=N\NC(N)=S)C12CC3CC(CC(C3)C1)C2
active: [2] 32.8% | [4] 66.1% | [5] 71.4% | [6] 48.1%
inactive: [1] 41.6% | [3] 20.4% | [7] 9.52% | [8] 26.9%

S=C(NCCCc1cnc[nH]1)NCCCN(Cc1ccc(Cl)cc1)c1ccc(Br)cn1
active: [1] 83.9% | [2] 57.4% | [3] 91.2% | [4] 102% | [5] 96.4% | [6] 82.4% | [8] 51.4%
inactive: [7] -0.33%

CC(=O)c1cn(CC(=O)Nc2ccc(C)cc2C)c2ccccc12
active: [4] 71.5% | [5] 64.5% | [6] 47.4%
inactive: [1] 11.1% | [2] 28.2% | [3] 11.3%

COc1ccc(-n2c(-c3ccc(Br)cc3)c[n+]3c2CCc2ccccc2-3)cc1
inactive: [1] 32.4% | [3] 22.1%
active: [2] 36.3% | [4] 96.4% | [5] 65% | [6] 73%

Cc1ccc(C(=O)Nc2sc3c(c2C(=O)O)CCCC3)o1
inactive: [1] 17.1%
active: [2] 40% | [3] 32.5% | [4] 75.9% | [5] 78.6% | [6] 61.7%

Cn1c(CCN2CCN(c3ccccn3)CC2)nc2cc(NC(=O)COc3ccc(Cl)cc3)ccc21
active: [2] 33.9% | [3] 29.2% | [4] 49.8% | [5] 51.4% | [6] 51.6%
inactive: [1] 18%

C=C1C(=O)[C@]23C[C@H]1CCC2[C@@]1(C)C(C[C@@H]3O)[C@](C)(C(=O)OC)CC[C@@H]1OC(C)=O (some centres undefined)
active: [1] 62.7% | [2] 44.9% | [3] 61.7% | [4] 70.7% | [5] 80.6% | [6] 76.2% | [7] 83.2% | [8] 99%

CC(=O)Nc1ccc(Oc2sc(C(=O)c3ccccc3)c(N)c2C#N)cc1
inactive: [1] 20.5% | [2] -3.87% | [6] 7.59% | [7] 14.6% | [8] 32.6%
active: [3] 35.8% | [4] 70.9% | [5] 66.7%

c1cnc2c(c1)ccc1cccnc12
active: [2] 31.6% | [3] 70.5% and 77.1% | [4] 104% | [5] 59.1% and 70.5% | [6] 50.6% and 74.9%
inactive: [1] 42.2%

COc1ccc(-c2c[n+](CC(=O)OC3CC(C)CCC3C(C)C)c3n2CCC3)cc1 (centres undefined)
active: [2] 42.1% | [4] 95.2% | [5] 62.6% | [6] 56.7%
inactive: [1] 22.9% | [3] 20.9%

CCN(CC)c1ccc(/C=N/NC(=O)c2cccc(S(=O)(=O)N3CCOCC3)c2)c(O)c1
active: [1] 60% | [2] 61.7% | [3] 79.2% | [4] 96.4% | [5] 82.6% | [6] 64.8%

Cc1sc(NC(=O)c2ccco2)c(C(c2cccnc2)N2CCN(c3ccc(F)cc3)CC2)c1C (centres undefined)
active: [2] 31.9% | [4] 61.9% | [5] 60.2% | [6] 53.9%
inactive: [1] 19.5% | [3] 24.4%

O=C(OCC12CC3CC(CC(C3)C1)C2)c1ccc(NCc2cc(O)ccc2O)cc1
active: [1] 88.3% | [2] 47.5% | [3] 48.6% | [4] 56.9% | [5] 67.2% | [6] 72.7% | [7] 97% | [8] 96.5%

COc1ccc(C(=O)C2CCCN(Cc3cccn3-c3ccc(Cl)cn3)C2)c(OC)c1 (centres undefined)
active: [4] 47.7% | [5] 47.4% | [6] 41.2%
inactive: [1] 17.1% | [2] 25.5% | [3] 19%

COC1C(=O)CCC2(CO2)C1(O)C1(C)OC1CC=C(C)C (centres undefined)
inactive: [1] 39.3% | [5] 39.6%
active: [2] 40.8% | [3] 33.8% | [4] 43% | [6] 42%

CCOC(=O)C(=CNc1ccc(NC2=NCC(C)S2)cc1)C(=O)OCC (centres undefined)
inactive: [2] 24.9% | [3] -39.4%
active: [1] 60.3% | [4] 69.1% | [5] 70.9% | [6] 36.8%

CCCCCCCCCCCCCCCC[n+]1ccccc1
inactive: [1] 16.6% | [2] 25.1% | [3] 23.1% and 10.5% | [7] 13.5% | [8] -2.51%
active: [4] 47.2% and 54.5% | [5] 57.7% and 48.1% | [6] 52.6% and 48.9%

CN(CCOc1ccc(Cl)cc1)C(=O)c1cccc(S(=O)(=O)N2CCN(c3ccc(F)cc3)CC2)c1
inactive: [1] 24.4% | [3] 24.3%
active: [2] 41.2% | [4] 60.9% | [5] 63.8% | [6] 53.2%

COC(=O)/C=C/C(=O)Nc1cccc(C(F)(F)F)c1
active: [3] 46.8% | [4] 46.6% | [5] 58.7%
inactive: [1] 4.81% | [2] 6.7% | [6] 28.6% | [7] 25.8% | [8] 20.4%

CC(C)N(c1ccccc1)c1ccc(NC(=O)CCl)cc1
active: [3] 32.8% | [4] 72.4% | [5] 60.9%
inactive: [1] 29.3% | [2] -9.17% | [6] -7.77% | [7] 17.1% | [8] 33.1%

Cc1ccccc1C(=O)N/N=C/c1ccc([N+](=O)[O-])s1
inactive: [1] 6.45% | [2] 8.35% | [6] 24.8%
active: [3] 46.1% | [4] 73.2% | [5] 65% | [7] 64.2% | [8] 63.1%

Cc1ccc2c(c1C)-c1c(ccc(C)c1C)C(=O)C2=O
active: [1] 58% | [2] 34.3% | [3] 64.4% | [4] 72% | [5] 80.5% | [6] 73.8%

Cc1ccc(C(=O)Nc2sc3c(c2C(=O)O)CCC(C)C3)o1 (centres undefined)
inactive: [1] 28%
active: [2] 68.3% | [3] 53.4% | [4] 89.5% | [5] 85.8% | [6] 77%

CC(C)CCOc1cccc(OCC(=O)Nc2ccncc2)c1
active: [2] 35.9% | [4] 61% | [5] 60.3% | [6] 58.9%
inactive: [1] -1.73% | [3] 21.4% | [7] 27.6% | [8] 38%
